{"source": "the supplement of paper PMC6607015", "note": "Structures can show the parent of a compound that is named as a salt.", "data": [{"test_system": "A431", "assay": "whole-cell filipin (free cholesterol) integrated intensity, Z-score; higher = more cholesterol staining", "conditions": "compound concentration in added solution (µM; 5 µl added to 20 µl cells): 10; 18 h", "outline": "(§1)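 Z-scores normalised in AcuityXpress are given for per-cell integrated LBPA or filipin intensity, measured whole-cell or within LBPA endosomes by MetaXpress segmentation. Cells (HeLa MZ or A431, 3,500 per well in 20 µl) were seeded onto 5 µl of 10 µM compound solution in duplicate 384-well imaging plates and fixed in 4% PFA after 18 h.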", "values": [{"smiles": "NCC1(CC(=O)O)CCCCC1", "note": "[Gabapentin]", "whole-cell filipin (z-score)": -0.349}, {"smiles": "CC(=O)NC1CCSC1=O", "note": "(racemic) [N-Acetyl-DL-homocysteine Thiolactone]", "whole-cell filipin (z-score)": -0.462}, {"smiles": "NCCCNCCSP(=O)(O)O", "note": "[Amifostine]", "whole-cell filipin (z-score)": -0.901}, {"smiles": "CCN(CC)C(C)C(=O)c1ccccc1", "note": "(stereo not given) [Amfepramone hydrochloride]", "whole-cell filipin (z-score)": -0.82}, {"smiles": "CCCC(C)C1(CC)C(=O)NC(=O)NC1=O", "note": "(stereo not given) [Pentobarbital]", "whole-cell filipin (z-score)": -0.881}, {"smiles": "O=[N+]([O-])O[C@H]1CO[C@H]2[C@@H]1OC[C@H]2O[N+](=O)[O-]", "note": "[Isosorbide dinitrate]", "whole-cell filipin (z-score)": -0.426}, {"smiles": "O[C@@H]1CCCC[C@H]1N1CCC(c2ccccc2)CC1", "note": "[L(-)-vesamicol hydrochloride]", "whole-cell filipin (z-score)": 0.21}, {"smiles": "O=c1[nH]c2ccccc2n1CCCN1CCC(n2c(=O)[nH]c3cc(Cl)ccc32)CC1", "note": "[Domperidone]", "whole-cell filipin (z-score)": 2.16}, {"smiles": "O=P1(NCCCl)OCCCN1CCCl", "note": "(stereo not given) [Ifosfamide]", "whole-cell filipin (z-score)": 0.0112}, {"smiles": "Cc1cccc(C)c1NC1=NCCCS1", "note": "[Xylazine]", "whole-cell filipin (z-score)": -0.691}, {"smiles": "O=c1[nH]oc2c1CCNC2", "note": "[THIP Hydrochloride]", "whole-cell filipin (z-score)": -0.151}, {"smiles": "CC[N+]1(C)CCCC(OC(=O)C(O)(c2ccccc2)c2ccccc2)C1", "note": "(stereo not given) [Pipenzolate bromide]", "whole-cell filipin (z-score)": -0.135}, {"smiles": "N[C@@H]1C[C@H]1c1ccccc1", "note": "[Tranylcypromine hydrochloride]", "whole-cell filipin (z-score)": -0.309}, {"smiles": "CN(C)C(=O)Oc1cc(OC(=O)N(C)C)cc(C(O)CNC(C)(C)C)c1", "note": "(stereo not given) [Bambuterol hydrochloride]", "whole-cell filipin (z-score)": -0.328}, {"smiles": "C[C@H](N)[C@H](O)c1ccc(O)c(O)c1", "note": "[Levonordefrin]", "whole-cell filipin (z-score)": 0.247}, {"smiles": "CO[C@]12C[C@@H](COC(=O)c3cncc(Br)c3)CN(C)[C@@H]1Cc1cn(C)c3cccc2c13", "note": "[Nicergoline]", "whole-cell filipin (z-score)": 3.37}, {"smiles": "C#C[C@]1(O)CC[C@H]2[C@@H]3CCC4=CC(=O)CCC4=C3C=C[C@@]21CC", "note": "[Gestrinone]", "whole-cell filipin (z-score)": 0.15}, {"smiles": "CC(C)(C)NCC(O)c1ccccc1Cl", "note": "(stereo not given) [Tulobuterol]", "whole-cell filipin (z-score)": 0.203}, {"smiles": "COc1cc2c(cc1OC)C(C)NCC2", "note": "(stereo not given)", "whole-cell filipin (z-score)": -0.808}, {"smiles": "CC(C)C[C@H]1C(=O)N2CCC[C@H]2[C@]2(O)O[C@](NC(=O)[C@@H]3C=C4c5cccc6[nH]c(Br)c(c56)C[C@H]4N(C)C3)(C(C)C)C(=O)N12", "note": "[Bromocryptine mesylate]", "whole-cell filipin (z-score)": 1.54}, {"smiles": "O=C(CCCN1CCC2(CC1)C(=O)NCN2c1ccccc1)c1ccc(F)cc1", "note": "[Spiperone]", "whole-cell filipin (z-score)": 1.66}, {"smiles": "CN1C[C@H](CNC(=O)OCc2ccccc2)C[C@@H]2c3cccc4c3c(cn4C)C[C@H]21", "note": "[Metergoline]", "whole-cell filipin (z-score)": 1.11}, {"smiles": "CCN[C@@H](C)Cc1cccc(C(F)(F)F)c1", "note": "[Dexfenfluramine hydrochloride]", "whole-cell filipin (z-score)": -0.95}, {"smiles": "CN1CCN(C(=O)OC2c3nccnc3C(=O)N2c2ccc(Cl)cn2)CC1", "note": "(stereo not given) [Zopiclone]", "whole-cell filipin (z-score)": -0.601}, {"smiles": "C[N+]12CCC(CC1)C(OC(=O)C(O)(c1ccccc1)c1ccccc1)C2", "note": "(stereo not given) [Clidinium bromide]", "whole-cell filipin (z-score)": -0.441}, {"smiles": "C[C@]12CCC(=O)C(O)=C1CC[C@@H]1[C@@H]2CC[C@]2(C)C(=O)CC[C@@H]12", "note": "[Formestane]", "whole-cell filipin (z-score)": 2.53}, {"smiles": "C[C@]12CCC(=O)C=C1CC[C@@H]1[C@@H]2C(=O)C[C@]2(C)C(=O)CC[C@@H]12", "note": "[Adrenosterone]", "whole-cell filipin (z-score)": 1.61}, {"smiles": "CCC1(CC)C(=O)C=CNC1=O", "note": "[Pyrithyldione]", "whole-cell filipin (z-score)": -0.51}, {"smiles": "CCn1cc(C(=O)O)c(=O)c2cc3c(cc21)OCO3", "note": "[Oxolinic acid]", "whole-cell filipin (z-score)": -0.848}, {"smiles": "C=C1CC[C@@]2(O)[C@H]3Cc4ccc(O)c5c4[C@@]2(CCN3CC2CC2)[C@H]1O5", "note": "[Nalmefene hydrochloride]", "whole-cell filipin (z-score)": -0.193}, {"smiles": "C[C@]12COC(=O)C[C@@H]1CC[C@@H]1[C@@H]2CC[C@@]2(C)[C@H]1CC[C@]2(C)O", "note": "[Oxandrolone]", "whole-cell filipin (z-score)": -0.15}, {"smiles": "C[C@]12N[C@H](Cc3ccccc31)c1ccccc12", "note": "[Dizocilpine maleate]", "whole-cell filipin (z-score)": -0.302}, {"smiles": "S=C(NC1CCCCC1)N1CCC(c2cnc[nH]2)CC1", "note": "[Thioperamide maleate]", "whole-cell filipin (z-score)": -0.0418}, {"smiles": "CN1C(=O)CCS(=O)(=O)C1c1ccc(Cl)cc1", "note": "(stereo not given) [Chlormezanone]", "whole-cell filipin (z-score)": -0.534}, {"smiles": "CN[C@@H]1[C@@H](O)[C@@H](O[C@@H]2[C@@H](O)[C@H](O[C@H]3O[C@H](CN)CC[C@H]3N)[C@@H](N)C[C@H]2N)OC[C@]1(C)O.CN[C@@H]1[C@@H](O)[C@@H](O[C@@H]2[C@@H](O)[C@H](O[C@H]3O[C@H]([C@@H](C)N)CC[C@H]3N)[C@@H](N)C[C@H]2N)OC[C@]1(C)O.CN[C@@H]1[C@@H](O)[C@@H](O[C@@H]2[C@@H](O)[C@H](O[C@H]3O[C@H]([C@@H](C)NC)CC[C@H]3N)[C@@H](N)C[C@H]2N)OC[C@]1(C)O", "note": "[Gentamicine sulfate]", "whole-cell filipin (z-score)": -1.14}]}, {"test_system": "HeLa MZ", "assay": "whole-cell filipin (free cholesterol) integrated intensity, Z-score; higher = more cholesterol staining", "conditions": "compound concentration in added solution (µM; 5 µl added to 20 µl cells): 10; 18 h", "outline": "as §1", "values": [{"smiles": "NCC1(CC(=O)O)CCCCC1", "note": "[Gabapentin]", "whole-cell filipin (z-score)": -0.476}, {"smiles": "CC(=O)NC1CCSC1=O", "note": "(racemic) [N-Acetyl-DL-homocysteine Thiolactone]", "whole-cell filipin (z-score)": -0.0159}, {"smiles": "NCCCNCCSP(=O)(O)O", "note": "[Amifostine]", "whole-cell filipin (z-score)": -0.742}, {"smiles": "CCN(CC)C(C)C(=O)c1ccccc1", "note": "(stereo not given) [Amfepramone hydrochloride]", "whole-cell filipin (z-score)": -0.758}, {"smiles": "CCCC(C)C1(CC)C(=O)NC(=O)NC1=O", "note": "(stereo not given) [Pentobarbital]", "whole-cell filipin (z-score)": -0.632}, {"smiles": "O=[N+]([O-])O[C@H]1CO[C@H]2[C@@H]1OC[C@H]2O[N+](=O)[O-]", "note": "[Isosorbide dinitrate]", "whole-cell filipin (z-score)": -0.655}, {"smiles": "O[C@@H]1CCCC[C@H]1N1CCC(c2ccccc2)CC1", "note": "[L(-)-vesamicol hydrochloride]", "whole-cell filipin (z-score)": 0.285}, {"smiles": "O=c1[nH]c2ccccc2n1CCCN1CCC(n2c(=O)[nH]c3cc(Cl)ccc32)CC1", "note": "[Domperidone]", "whole-cell filipin (z-score)": 2.38}, {"smiles": "O=P1(NCCCl)OCCCN1CCCl", "note": "(stereo not given) [Ifosfamide]", "whole-cell filipin (z-score)": -0.489}, {"smiles": "Cc1cccc(C)c1NC1=NCCCS1", "note": "[Xylazine]", "whole-cell filipin (z-score)": -0.725}, {"smiles": "O=c1[nH]oc2c1CCNC2", "note": "[THIP Hydrochloride]", "whole-cell filipin (z-score)": -1.07}, {"smiles": "CC[N+]1(C)CCCC(OC(=O)C(O)(c2ccccc2)c2ccccc2)C1", "note": "(stereo not given) [Pipenzolate bromide]", "whole-cell filipin (z-score)": 0.198}, {"smiles": "N[C@@H]1C[C@H]1c1ccccc1", "note": "[Tranylcypromine hydrochloride]", "whole-cell filipin (z-score)": -0.693}, {"smiles": "CN(C)C(=O)Oc1cc(OC(=O)N(C)C)cc(C(O)CNC(C)(C)C)c1", "note": "(stereo not given) [Bambuterol hydrochloride]", "whole-cell filipin (z-score)": -0.434}, {"smiles": "C[C@H](N)[C@H](O)c1ccc(O)c(O)c1", "note": "[Levonordefrin]", "whole-cell filipin (z-score)": 0.753}, {"smiles": "CO[C@]12C[C@@H](COC(=O)c3cncc(Br)c3)CN(C)[C@@H]1Cc1cn(C)c3cccc2c13", "note": "[Nicergoline]", "whole-cell filipin (z-score)": -0.0724}, {"smiles": "C#C[C@]1(O)CC[C@H]2[C@@H]3CCC4=CC(=O)CCC4=C3C=C[C@@]21CC", "note": "[Gestrinone]", "whole-cell filipin (z-score)": 0.634}, {"smiles": "CC(C)(C)NCC(O)c1ccccc1Cl", "note": "(stereo not given) [Tulobuterol]", "whole-cell filipin (z-score)": 0.36}, {"smiles": "COc1cc2c(cc1OC)C(C)NCC2", "note": "(stereo not given)", "whole-cell filipin (z-score)": -0.327}, {"smiles": "CC(C)C[C@H]1C(=O)N2CCC[C@H]2[C@]2(O)O[C@](NC(=O)[C@@H]3C=C4c5cccc6[nH]c(Br)c(c56)C[C@H]4N(C)C3)(C(C)C)C(=O)N12", "note": "[Bromocryptine mesylate]", "whole-cell filipin (z-score)": 0.742}, {"smiles": "O=C(CCCN1CCC2(CC1)C(=O)NCN2c1ccccc1)c1ccc(F)cc1", "note": "[Spiperone]", "whole-cell filipin (z-score)": 1.7}, {"smiles": "CN1C[C@H](CNC(=O)OCc2ccccc2)C[C@@H]2c3cccc4c3c(cn4C)C[C@H]21", "note": "[Metergoline]", "whole-cell filipin (z-score)": 1.28}, {"smiles": "CCN[C@@H](C)Cc1cccc(C(F)(F)F)c1", "note": "[Dexfenfluramine hydrochloride]", "whole-cell filipin (z-score)": -0.721}, {"smiles": "CN1CCN(C(=O)OC2c3nccnc3C(=O)N2c2ccc(Cl)cn2)CC1", "note": "(stereo not given) [Zopiclone]", "whole-cell filipin (z-score)": -0.164}, {"smiles": "C[N+]12CCC(CC1)C(OC(=O)C(O)(c1ccccc1)c1ccccc1)C2", "note": "(stereo not given) [Clidinium bromide]", "whole-cell filipin (z-score)": -0.644}, {"smiles": "C[C@]12CCC(=O)C(O)=C1CC[C@@H]1[C@@H]2CC[C@]2(C)C(=O)CC[C@@H]12", "note": "[Formestane]", "whole-cell filipin (z-score)": 2.23}, {"smiles": "C[C@]12CCC(=O)C=C1CC[C@@H]1[C@@H]2C(=O)C[C@]2(C)C(=O)CC[C@@H]12", "note": "[Adrenosterone]", "whole-cell filipin (z-score)": 2.01}, {"smiles": "CCC1(CC)C(=O)C=CNC1=O", "note": "[Pyrithyldione]", "whole-cell filipin (z-score)": -0.44}, {"smiles": "CCn1cc(C(=O)O)c(=O)c2cc3c(cc21)OCO3", "note": "[Oxolinic acid]", "whole-cell filipin (z-score)": -0.638}, {"smiles": "C=C1CC[C@@]2(O)[C@H]3Cc4ccc(O)c5c4[C@@]2(CCN3CC2CC2)[C@H]1O5", "note": "[Nalmefene hydrochloride]", "whole-cell filipin (z-score)": -0.0735}, {"smiles": "C[C@]12COC(=O)C[C@@H]1CC[C@@H]1[C@@H]2CC[C@@]2(C)[C@H]1CC[C@]2(C)O", "note": "[Oxandrolone]", "whole-cell filipin (z-score)": -0.159}, {"smiles": "C[C@]12N[C@H](Cc3ccccc31)c1ccccc12", "note": "[Dizocilpine maleate]", "whole-cell filipin (z-score)": -0.304}, {"smiles": "S=C(NC1CCCCC1)N1CCC(c2cnc[nH]2)CC1", "note": "[Thioperamide maleate]", "whole-cell filipin (z-score)": 0.0454}, {"smiles": "CN1C(=O)CCS(=O)(=O)C1c1ccc(Cl)cc1", "note": "(stereo not given) [Chlormezanone]", "whole-cell filipin (z-score)": 0.0972}, {"smiles": "CN[C@@H]1[C@@H](O)[C@@H](O[C@@H]2[C@@H](O)[C@H](O[C@H]3O[C@H](CN)CC[C@H]3N)[C@@H](N)C[C@H]2N)OC[C@]1(C)O.CN[C@@H]1[C@@H](O)[C@@H](O[C@@H]2[C@@H](O)[C@H](O[C@H]3O[C@H]([C@@H](C)N)CC[C@H]3N)[C@@H](N)C[C@H]2N)OC[C@]1(C)O.CN[C@@H]1[C@@H](O)[C@@H](O[C@@H]2[C@@H](O)[C@H](O[C@H]3O[C@H]([C@@H](C)NC)CC[C@H]3N)[C@@H](N)C[C@H]2N)OC[C@]1(C)O", "note": "[Gentamicine sulfate]", "whole-cell filipin (z-score)": -0.98}]}]}
